The text below walks through data of PubChem BioAssay (NCATS).

Structures are written as SMILES. Several values for one entry are separate records, joined by “and”; a condition that tells them apart may be missing. Identical values can stand only once. Results filed as inconclusive are left out. Activity calls are given as the source filed them. Calls come from the whole dose curve.

Sequence of Bile acid receptor (Homo sapiens) (Q96RI1 whole entry, looked up): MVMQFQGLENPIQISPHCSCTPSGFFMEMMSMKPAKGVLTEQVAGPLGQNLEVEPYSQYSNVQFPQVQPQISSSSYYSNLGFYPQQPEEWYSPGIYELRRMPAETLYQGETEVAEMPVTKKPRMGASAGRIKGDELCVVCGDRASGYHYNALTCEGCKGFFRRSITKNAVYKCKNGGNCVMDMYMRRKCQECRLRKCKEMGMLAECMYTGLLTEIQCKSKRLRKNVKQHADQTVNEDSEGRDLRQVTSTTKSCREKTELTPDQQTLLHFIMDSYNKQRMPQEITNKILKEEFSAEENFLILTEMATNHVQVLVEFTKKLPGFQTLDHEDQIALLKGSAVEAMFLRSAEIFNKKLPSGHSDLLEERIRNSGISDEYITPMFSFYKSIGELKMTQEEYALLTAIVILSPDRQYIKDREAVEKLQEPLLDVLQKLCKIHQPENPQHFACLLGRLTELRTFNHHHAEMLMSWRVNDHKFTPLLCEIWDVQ

The assay addresses Bile acid receptor (Homo sapiens) (UniProt Q96RI1). Nature of the assay: qHTS assay for small molecule agonists of farnesoid X receptor signaling (AID 588527).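 Note: series mostly up to about 77 µM; 0% = vehicle basal and 100% = reference agonist.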 Particulars: HEK293T FXR-UAS-bla, beta-lactamase ratio, 16 h; activation: stronger effect = higher value. Summed up:
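Read-out: beta-lactamase reporter fluorescence with CCF4 substrate in GeneBLAzer FXR-UAS-bla HEK293T cells, after 16 h compound exposure at 37 C. Response scaled between DMSO basal (0%) and chenodeoxycholic acid at 100 uM (100%).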
Background: In qHTS, concentration-response curves come from the screen itself.
For `Nc1ccc(N)c(Cl)c1`, the activation is -0.837% (inactive).

As for `Nc1ccc(S(=O)(=O)O)cc1`, the activation was -1.98% (inactive) and -2.03% (inactive).

For `CCN(CC)c1ccc(N)cc1`, the activation is -0.874% (inactive).

With `CC[C@H](C)C1O[C@]2(C=C[C@@H]1C)C[C@@H]1C[C@@H](C/C=C(\C)[C@@H](O[C@H]3C[C@H](OC)[C@@H](O[C@H]4C[C@H](OC)[C@H](NC(C)=O)[C@H](C)O4)[C@H](C)O3)[C@@H](C)/C=C/C=C3\CO[C@@H]4[C@H](O)C(C)=C[C@@H](C(=O)O1)[C@]34O)O2` (stereo partly drawn), the activation was 6.91% (inactive).

Regarding `C=CCCCCCC`, the activation was -0.782% (inactive).

Turning to `O=[N+]([O-])c1cc(Cl)c(Cl)c(Cl)c1Cl`, the activation was -3.36% (inactive).

With `O=P(O)(OCc1ccccc1)OCc1ccccc1`, the activation was -0.26% (inactive).

In the case of `C=C(C)C(=O)OCCCCCC`, the activation is -1.11% (inactive).

Turning to `Cc1cc2nc(N)sc2cc1C`, the activation was 0.811% (inactive).

As for `CC1CCC2CC1C2(C)C` (stereo not drawn), the activation is 3.3% (inactive).

In the case of `C[Si](Cl)(Cl)[Si](C)(Cl)Cl`, the activation is 5.31% (inactive).

In the case of `CNc1ccc(O)cc1`, the activation is 3.85% (inactive).

With `O=Cc1ccccc1Cl`, the activation is 0.21% (inactive).

As for `CN(C)Cc1cc(CN(C)C)c(O)c(CN(C)C)c1`, the activation is -0.172% (inactive).

On to `Cc1ccc(C)c(N)c1`, for which the activation was -1.33% (inactive).

For the compound `CC(Cl)(Cl)C(=O)OCCOc1cc(Cl)c(Cl)cc1Cl`, the activation was 0.229% (inactive).

For the compound `CC(C)(C)c1ccc(O)c(C(C)(C)C)c1`, the activation was 3.24% (inactive).

Regarding `CC(=O)Nc1ccc(C(=O)CCl)cc1`, the activation is 2.69% (inactive).
